Bioassay records deposited in PubChem by The Scripps Research Institute Molecular Screening Center.
TTR transcr act – TTR transcription activation, primary screen; SH-SY5Y TTR promoter Gaussia luciferase, luminescence; 100% = recombinant luciferase protein wells; 92,000 tested, 1.3% active; AID 1117267; activation, % at 16.7 µM;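 active = activation above the mean of all tested compounds plus 3 SD, cut at about 9.5% in these data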;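 note: cells exposed to compounds for one day before reading; 0% = median of all test compound wells on the plate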
TTR inh HuH7 – decreases TTR transcription in HuH7 cells in activator counter-screen. shares compounds with TTR transcr act. HuH7 TTR promoter-Gaussia luciferase reporter, luminescence. inhibition, % at 16.7 µM. 1,100 tested, 4% active;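 active = average inhibition above the solvent-only control wells' mean plus 3 SD, cut at about 15% in these data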;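 note: 0% = cells with DMSO only and 100% = cells with inhibitor control FD; inhibitors lower well luminescence so higher value means more inhibition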
TTR up confirm – human TTR transcription activation, confirmation; AID 1117280; 1,100 tested, under 10 active; activation, % at 16.7 µM; shares compounds with TTR transcr act; SHSY5Y TTR promoter Gaussia luciferase, luminescence; 100% = purified Lucia enzyme wells, no cells;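 active = mean activation above a set limit taken from the earlier primary screen, cut at about 11% in these data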;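 note: 0% = DMSO-treated cells and 100% = recombinant Lucia luciferase without cells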
Numbers without * were called inactive; ! = not confirmed by another sample. This excerpt belongs to a sample that is enriched for hits.

SMILES | TTR transcr act | others
[O-]/C(=C(\C(=S)Nc1ccc(SC(F)F)cc1)[n+]1ccccc1)c1cc(Cl)ccc1Cl | 22* | TTR inh HuH7=20*;TTR up confirm=-1
CN(C)C(=O)c1ccc(OCC(F)(F)F)nc1 | 13* | TTR inh HuH7=-9;TTR up confirm=-1
COc1ccc(C)cc1NC(=O)C1CCC(CNc2c(N3CCOCC3)c(=O)c2=O)CC1 (stereo not given) | 0
O=C(Nc1ccc(Br)cc1)OC1CC2CC1[C@H]1CCCCN1C2 (stereo not given in full) | 2
Cc1cc2nc(-c3ccc(F)cc3)c(CC3CCCCC3)n2c(C)c1Br | 2
O=S(=O)(Cc1ccc(Cl)cc1)NCc1ccc2c(c1)OCO2 | 0
COc1ccc(CNC(=O)O[C@H]2CC[C@@]34CCCN3C(=O)CCC[C@H]4[C@H]2C)cc1OC | 1
c1ccc(CCc2nc3ccccc3[nH]2)cc1 | 1
COC(=O)[C@]12C[C@H](CC(=O)NCc3cccc4ccccc34)C(=O)N(Cc3ccc4c(c3)OCO4)C1=C[C@H](C(C)C)O[C@@H]2C1CC1 | 0
CCOC(=O)c1c(-c2ccc(-c3ccccc3)cc2)csc1NC(=O)CCN1CCOCC1 | -2
NC(=S)N=Nc1ccc(O)cc1 | 0
O=C(CN1CCCC(O)C1)N1c2ccccc2Sc2ccc(C(F)(F)F)cc21 (stereo not given) | -3
O=C(CCc1ccccc1)NCCCN1CCOCC1 | 1
CCC1(c2ccc(F)cc2)NC(=O)NC1=O (stereo not given) | 0
COc1ccc(C2Nc3ccccc3C(=O)N2Cc2cccnc2)cc1COc1c(C)cccc1C (stereo not given) | -2
Cc1ccc(C(=O)NCCNC(=O)c2ccc(C)nc2)cc1 | 1
COC(=O)[C@]12CCCCC=C1N(Cc1ccc(OC)cc1)C(=O)[C@@H]2CC(=O)NCc1ccccc1 | -1
CC(=O)c1cc(-c2ccc([N+](=O)[O-])cc2)c(=O)n2c1CCC2 | 0
COC(=O)[C@@]12CCCCC3=C1N(CCC3)C(=O)[C@H]2CC(=O)NCC12CC3CC(CC(C3)C1)C2 | 0
Cc1cc(C)c(NC(=O)COC(=O)C23CC4CC(CC(O)(C4)C2)C3)c(Cl)c1 | 2
COc1ccc(C(c2nnnn2Cc2ccccc2)N2CCN(C(=O)c3ccco3)CC2)cc1 (stereo not given) | -4
COc1ccc(C(=O)C(C)C(C)=O)c(OCc2ccccc2)c1OC (stereo not given) | 14* | TTR inh HuH7=-20;TTR up confirm=-1
O=C(OCC#CCSc1nnc(-c2ccccc2)o1)c1ccc(F)cc1 | -1
CC1CCCN(C(=O)CCc2ccccc2)C1 (stereo not given) | 1
O=[N+]([O-])c1ccc(CN2CCOCCOCCN(Cc3ccc([N+](=O)[O-])cc3Cl)CCOCC2)c(Cl)c1 | -1
SMILES | TTR transcr act | others
COC(=O)C1CN(CCc2ccccc2)CCS(=O)(=O)N1Cc1ccccc1F (stereo not given) | 3
CCN(C(=O)CSc1nnc(-c2ccc(F)cc2)c2ccccc12)C1CCS(=O)(=O)C1 (stereo not given) | -1
Cc1cc2c(NC(=O)CCCC(=O)O)cccc2nn1 | 10* | TTR inh HuH7=-11;TTR up confirm=-1
O=C1[C@H]2[C@@H](/C=C/c3ccccc3)N3C(=O)CN(CCO)C(=O)[C@@]3(Cc3ccccc3)[C@H]2C(=O)N1c1ccccc1 | 0
Cc1ccc([C@H]2C[C@@H](O)[C@H](n3cc(-c4ccc(F)cc4)nn3)CN2C(=O)c2cccs2)cc1 | 11* | TTR inh HuH7=15*;TTR up confirm=0
CCC(C)[C@H](NC(=O)Nc1ccccc1F)C(=O)O (stereo not given in full) | 9
CC(C)CCNC(=O)[C@@H](Cc1ccccc1)NC(=O)CC[C@H]1O[C@@H](n2ccc(=O)[nH]c2=O)[C@H](O)[C@@H]1O | 0
Cc1ccc(C)c(NC(=O)Cc2coc3cc4c(cc23)CCC4)c1 | -1
Cn1nnnc1-c1cc(Br)ccc1NC(=O)c1ccccc1 | 10* | TTR inh HuH7=0;TTR up confirm=-1
COc1ccc(S[C@]2(C(=O)N3CCOCC3)CC(=O)N[C@@H]2c2ccc(OC)cc2)cc1 | -2
COc1ccccc1OCc1csc(N)n1 | 24* | TTR inh HuH7=-14;TTR up confirm=0
O=C(Nc1c(-c2ccc(F)cc2)nc2ncccn12)c1ccccc1 | 2
Cc1cccc(OCC(=O)OCC(=O)c2c(N)n(C)c(=O)n(C)c2=O)c1 | 11* | TTR inh HuH7=-7;TTR up confirm=0
COc1ccc(CN2C(=O)c3ccnn3CC2(C)c2nnnn2-c2c(C)cccc2C)cc1 (stereo not given) | 0
Cc1ccc([N+](=O)[O-])cc1N=C(c1ccc([N+](=O)[O-])cc1)N1CCOCC1 | 1
COC(=O)c1ccc(Cn2ccc3ccc(-c4ccc5ccn(C(=O)C6CCCCC6)c5c4)cc32)cc1 | 4
O=S1(=O)CC2c3ccccc3CCN2CN1CCc1ccccc1 (stereo not given) | -1
CC1CCCN(c2cccc3c2S(=O)(=O)N(Cc2cccc(Cl)c2)[C@@H](C)[C@H](c2ccccc2)O3)C1 (stereo not given in full) | 1
O=C1[C@H]2[C@@H](c3ccc(F)cc3)N3C(=O)N(c4cccc(Br)c4)C(=O)[C@@]3(Cc3ccccc3)[C@H]2C(=O)N1C1CCCCC1 | 2
CCCCNC(=O)NS(=O)(=O)c1cnccc1Sc1ccc(Cl)cc1 | 16* | TTR inh HuH7=-17;TTR up confirm=0
